Results published in article PMC4336329 (PLoS ONE, 2015).
Hit rate of the full screen: of about 310,000 compounds, about 14,000 (4.5%) showed an effect of 50% or more. The effect is printed as a negative number. The sample holds strong results, similar compounds and a random draw of the others, so the mix is not that of the screen.

The molecules below were run against human ether-à-go-go-related gene (hERG) potassium channel (human, UniProt Q12809) (assay: primary screen, population patch clamp on CHO cells stably expressing hERG; higher = less effect of the substance).
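Also: peak tail current of the secondary pulse compared with the same well before compound.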

human ether-à-go-go-related gene (hERG) potassium channel, sequence (Q12809 whole entry, looked up): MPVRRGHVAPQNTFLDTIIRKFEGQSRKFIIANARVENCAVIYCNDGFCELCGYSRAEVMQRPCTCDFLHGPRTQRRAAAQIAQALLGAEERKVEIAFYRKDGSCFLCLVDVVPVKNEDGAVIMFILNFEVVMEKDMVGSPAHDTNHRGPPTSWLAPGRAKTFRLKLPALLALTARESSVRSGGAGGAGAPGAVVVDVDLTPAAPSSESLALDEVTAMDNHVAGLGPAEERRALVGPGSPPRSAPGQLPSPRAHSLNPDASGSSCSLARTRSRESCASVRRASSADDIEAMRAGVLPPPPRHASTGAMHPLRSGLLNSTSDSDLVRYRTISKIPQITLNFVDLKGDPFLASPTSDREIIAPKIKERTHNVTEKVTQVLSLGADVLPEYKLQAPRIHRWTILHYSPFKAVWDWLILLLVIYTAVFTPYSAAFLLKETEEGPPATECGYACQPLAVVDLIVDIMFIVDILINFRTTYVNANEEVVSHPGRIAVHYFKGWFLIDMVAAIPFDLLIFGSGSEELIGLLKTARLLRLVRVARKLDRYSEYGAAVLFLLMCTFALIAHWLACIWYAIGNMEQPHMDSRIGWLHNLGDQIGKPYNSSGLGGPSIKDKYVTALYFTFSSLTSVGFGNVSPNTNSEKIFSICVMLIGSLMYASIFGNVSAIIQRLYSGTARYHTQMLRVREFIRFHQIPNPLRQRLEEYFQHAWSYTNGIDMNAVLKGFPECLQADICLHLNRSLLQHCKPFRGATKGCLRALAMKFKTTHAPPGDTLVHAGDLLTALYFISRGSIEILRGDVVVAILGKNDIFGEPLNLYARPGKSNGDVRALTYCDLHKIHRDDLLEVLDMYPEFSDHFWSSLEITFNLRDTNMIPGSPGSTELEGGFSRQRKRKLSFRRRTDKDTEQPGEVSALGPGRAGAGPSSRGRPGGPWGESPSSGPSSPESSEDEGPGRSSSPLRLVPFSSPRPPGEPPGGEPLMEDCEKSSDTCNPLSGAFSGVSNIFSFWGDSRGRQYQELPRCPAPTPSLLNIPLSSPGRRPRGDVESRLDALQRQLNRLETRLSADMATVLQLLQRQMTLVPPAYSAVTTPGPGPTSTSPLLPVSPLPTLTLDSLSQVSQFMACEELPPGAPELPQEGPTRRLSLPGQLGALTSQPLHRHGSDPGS

Structure (SMILES)	hERG current change (%, negative = inhibition) at 10uM [%]
Cc1nc(CCNC(=O)COc2ccccc2)cs1	17.2
CC(OC(=O)C1CCN(S(=O)(=O)c2ccc(Cl)cc2)CC1)C(=O)N1CCc2ccccc21 (stereo not drawn)	-16.4
C/C(=C\c1ccco1)CN1CCC(N2CCC(C(=O)N3CCOCC3)CC2)CC1	-78.9
NC(=O)c1sc2cc(C(F)(F)F)cnc2c1-c1ccccc1	15.5
O=C1C(NS(=O)(=O)c2cccs2)=C(N2CCOCC2)C(=O)c2ccccc21	-40.8
C=CCSc1nc2sc3c(c2c(=O)[nH]1)CCC3	2.84
CC(Nc1nc(-c2ccccc2O)nc2ccccc12)c1ccccc1 (stereo not drawn)	5.73
O=c1c(C=NCCCn2ccnc2)c(-c2ccccc2)[nH]n1-c1nc2ccccc2s1	-71.4
O=C(O)c1ccc(/C=N/Nc2nc(N3CCCCC3)nc(N3CCCCC3)n2)cc1	18.4
CCOCCCNC(=O)c1ccc(OC)c(OC2CCN(C(C)C)CC2)c1	10.7
CCO[C@H]1OC(C(=O)O)=C[C@@H](c2cn(C(C)=O)c3ccccc23)[C@@H]1CCCO	18.2
CCOc1ccccc1NC(=O)COC(=O)CSc1ccc(Cl)cc1	21.2
Cc1ccc(CNC(=O)c2cc(-c3ccccc3)nn2CC2CC(c3cccnc3)=NO2)cc1 (stereo not drawn)	-69.7
CCc1ccc2[nH]c(=O)c(CN(Cc3ccccc3)C(=O)Nc3ccccc3OC)cc2c1	4.2
Cc1nnc(SCC(=O)Nc2ccc(N3CCOCC3)cc2)n1-c1ccccc1	-14.5
Cc1c(Cl)cccc1NC(=S)N(CCN(C)C)C(C)c1ccco1 (stereo not drawn)	-55.9
CCN1C(=O)C(CC(=O)Nc2ccc(F)cc2)N(CCCN2CCN(c3ccc(F)cc3)CC2)C1=S (stereo not drawn)	-62.2
Cc1cc2oc(=O)cc(CN3CCN(Cc4ccccc4)CC3)c2cc1O	-53.3
O=c1c2ccccc2nc(/C=C/c2ccc(Br)cc2)n1CCCO	0.999
O=C(Nc1cccc(S(=O)(=O)N2CCCCC2)c1)c1cc([N+](=O)[O-])ccc1N1CCOCC1	-64.2
O=C(OCC(=O)N1CCN(C(=O)c2ccco2)CC1)c1ccc(Cl)c(Cl)c1	-62.9
Cc1c(Cl)cccc1NC(=S)NC(=O)c1cncc(Br)c1	17.6
CC(C)=CCN1CCN(Cc2ccc3nsnc3c2)CC1CCO (stereo not drawn)	-19.4
O=C(CN1CCCC1)NCC(=O)Nc1ccc(F)cc1	8.87
Cc1ccc(C)c(Cn2nnc3c(=O)[nH]c(C4CCCN(C(=O)CC(C)C)C4)nc32)c1 (stereo not drawn)	-14.6
C/C(=N\NC(=O)c1cc2ccccc2cc1O)c1cc2ccccc2o1	6.05
CCN(CC(=O)NCc1cccnc1)S(=O)(=O)c1ccc(OC)cc1	-28.3

Structure (SMILES)	hERG current change (%, negative = inhibition) at 10uM [%]
CC(=O)[C@@H]1[C@@H](C)N(Cc2ccccc2)C(=O)N[C@H]1c1ccccc1	10.4
Cc1cccc(/C=N/N2CCN(c3ccccc3)CC2)c1	-4.38
Cc1c(Cl)cccc1NC(=S)NCCc1ccccn1	9.25
CCCCCn1cnnc1SCC(=O)c1ccc2c(c1)OCO2	-27.9
O=C(Nc1ccccc1)OC1C2CCC1C(N1CCCCC1)CC2 (stereo not drawn)	-37.5
COc1ccccc1C(=O)NCC(=O)NCCC(c1ccccc1)c1ccccc1	-64.4
CN(CC(=O)NCc1ccccc1)Cc1cccc(F)c1.O=C(O)C(=O)O	9.59
NC(=O)c1cc[n+](CC2=C(C(=O)[O-])N3C(=O)[C@@H](NC(=O)C(c4ccccc4)S(=O)(=O)[O-])[C@H]3SC2)cc1.[Na+] (stereo partly drawn)	20.3
Cc1ccc(NC(=O)CSc2nnc(CNC(=O)c3ccccc3F)o2)cc1	2.03
Cc1noc(C)c1COc1cccc(C(=O)NCc2ccccc2Cl)c1	-11.3
Cc1c(C(=O)Nc2ccc3c4c(cccc24)CC3)cccc1[N+](=O)[O-]	9.1
COc1ccc(CC2(CO)CCN(CC3=Cc4cc(Cl)ccc4OC3)CC2)cc1	-58.3
O=C(O)C(=O)O.O=C(c1cccnc1)N1CCN(Cc2ccccc2Br)CC1	4.7
CN1CCN(CC(O)COCCOc2ccc(Br)cc2)CC1.Cl (stereo not drawn)	10.4
COc1cccc(/C(C)=N/Nc2ncc(Cl)cc2Cl)c1	-10.3
COc1ccc(NC(=O)C2=C(C)Nc3ncnn3C2c2ccccc2C(F)(F)F)c(OC)c1 (stereo not drawn)	2.77
CN(CC(=O)Nc1ccccc1Sc1ccccc1)Cc1nc2ccccc2c(=O)[nH]1	-37.1
O=C(Nc1ccc(F)cc1)N1CCN(c2ccc3nnc(-c4ccc(F)cc4)n3n2)CC1	-73.5
CN(C)CCCN1C(=O)c2cccc3c([N+](=O)[O-])ccc(c23)C1=O	-27.7
COc1ccc(S(=O)(=O)NCCc2nnc3ccc(SCC(=O)Nc4nc(C)cs4)nn23)cc1	25.3
O=C(Nc1nc2ccccc2n1CCN1CCOCC1)c1ccccc1	-6.69
COc1ccc([C@H]2CC(=O)C=C(c3cccc(C#N)c3)C2)cc1	-72.3
CN1CCCN(c2ccc([N+](=O)[O-])nc2)CC1	2.45
Cc1csc(NC(=O)CSc2nnc(-c3cccs3)n2C)n1	-60.5
O=C(CCS(=O)(=O)c1cccc2nonc12)Nc1ccc(Br)cc1	7.91
Cc1nnc2ccc(N3CCCCC3)nn12	6.15
NS(=O)(=O)c1ccc(NN=C2CCN(Cc3ccccc3)CC2)c([N+](=O)[O-])c1	-17.6
